Consider eight compounds from PubChem BioAssay (NCI).

About 83,000 compounds went through this panel and 20% of them were active in at least one assay; those are over-represented in the sample as a whole.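 Treatment: one concentration, 48 hours, 96-well format. Scoring: percent growth, with anything below 10 considered active.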 Unmarked numbers belong to inactive results. Calls of active or inactive are those of the source.

Some test systems named below: NCI-H23 lung; NCI-H226 lung; NCI-H322M lung; HOP-62 NSCLC; NCI-H460 lung; HOP-92 NSCLC; NCI-H522 lung; A549/ATCC NSCLC; 786-0 renal; COLO 205 colon; DU-145 prostate; K-562 leukemia; MALME-3M melanoma; MDA-MB-231 breast; RXF 393 renal; SF-268 CNS; SF-295 CNS; SF-539 CNS; UACC-257 melanoma; M14 melanoma.
Assay in all cases: NCI-60 one-dose screen, 48 h (100 = growth as untreated, 0 = no growth, -100 = all killed)
Conditions in all cases: 10 µM unless noted

Turning to `COc1cc(NC(C)CCCN2C(=O)c3ccccc3C2=O)c2nccc(C)c2c1OC` (stereo not given), the growth with NCI-H23 lung is 90.1%; in the experiment on NCI-H226 lung, 94.1%; in the experiment with NCI-H322M lung, 102%; in the experiment on HOP-62 NSCLC, 103%; in the experiment with NCI-H460 lung it was 108%; in the experiment with HOP-92 NSCLC it was 60.1%. The growth is 75.2% with NCI-H522 lung; 93.9% with A549/ATCC NSCLC; 94.2% in the experiment with 786-0 renal; 131% in the experiment on COLO 205 colon; 124% with DU-145 prostate; 60.9% with K-562 leukemia. Moreover, the growth is 81.2% in the experiment on MALME-3M melanoma; 84.7% in the experiment with MDA-MB-231 breast; 106% in the experiment on RXF 393 renal; 104% in the experiment on SF-268 CNS; 119% with SF-295 CNS; 119% in the experiment with SF-539 CNS. The growth in the experiment on UACC-257 melanoma was 106%; in the experiment on M14 melanoma, 135%.
As for `O=C1OC(=O)C2C3CC(c4ccccc43)C12` (stereo not given), the growth in the experiment with NCI-H23 lung was 101%; with NCI-H226 lung it was 110%; in the experiment with NCI-H322M lung it was 107%; in the experiment with HOP-62 NSCLC, 97.8%; in the experiment with NCI-H460 lung, 113%; in the experiment with HOP-92 NSCLC, 72.4%. Further, the growth with NCI-H522 lung is 105%; in the experiment on A549/ATCC NSCLC it was 91.7%; with 786-0 renal, 102%; with COLO 205 colon, 97.8%; with DU-145 prostate, 145%; in the experiment with K-562 leukemia it was 111%. Further, the growth in the experiment on MALME-3M melanoma is 101%; in the experiment with MDA-MB-231 breast it was 117%; with RXF 393 renal, 116%; with SF-268 CNS it was 123%; in the experiment on SF-295 CNS, 101%; in the experiment with SF-539 CNS, 103%. In addition, the growth in the experiment on UACC-257 melanoma was 91.8%; in the experiment on M14 melanoma, 112%.
As to `Cc1ncc(CO)c(C(=O)O)c1O`, the growth with NCI-H23 lung is 98.6%; in the experiment on NCI-H226 lung, 102%; in the experiment with NCI-H322M lung it was 80.9%; in the experiment on HOP-62 NSCLC, 104%; in the experiment on NCI-H460 lung, 105%; in the experiment with HOP-92 NSCLC it was 106%. The growth in the experiment with NCI-H522 lung was 79.8%; in the experiment on A549/ATCC NSCLC, 110%; in the experiment on 786-0 renal, 97.5%; with COLO 205 colon, 112%; with DU-145 prostate, 102%; in the experiment on K-562 leukemia, 93%. Also, the growth with MALME-3M melanoma was 95.9%; in the experiment on MDA-MB-231 breast, 103%; in the experiment with RXF 393 renal, 106%; in the experiment with SF-268 CNS, 94.4%; with SF-295 CNS, 100%; in the experiment with SF-539 CNS, 96.6%. For the same compound, the growth with UACC-257 melanoma is 107%; in the experiment with M14 melanoma, 93.7%.
In the case of `Nc1ccc(S(=O)(=O)Nc2cc(I)cc(I)c2)cc1`, the growth with NCI-H23 lung was 93.6%; in the experiment with NCI-H226 lung, 113%; in the experiment with NCI-H322M lung it was 94.8%; in the experiment with HOP-62 NSCLC, 91.1%; with NCI-H460 lung, 109%; in the experiment with HOP-92 NSCLC, 79.2%. Besides, the growth in the experiment with NCI-H522 lung was 90.1%; in the experiment with A549/ATCC NSCLC, 112%; in the experiment on 786-0 renal, 95.5%; with COLO 205 colon, 123%; in the experiment with DU-145 prostate, 124%; with K-562 leukemia, 78.5%. Besides, the growth with MALME-3M melanoma is 118%; in the experiment on MDA-MB-231 breast, 102%; in the experiment on RXF 393 renal, 97.2%; with SF-268 CNS it was 108%; in the experiment with SF-295 CNS it was 113%; in the experiment with SF-539 CNS it was 111%. In addition, the growth in the experiment with UACC-257 melanoma was 99.7%; in the experiment on M14 melanoma it was 110%.
Regarding `O=C(O)c1ccc(-n2cc(/C=N/Nc3ccccc3F)c(-c3ccc(O)cc3)n2)cc1`, the growth in the experiment with NCI-H23 lung was 92.3%; in the experiment with NCI-H226 lung it was 95.3%; in the experiment with NCI-H322M lung it was 79.1%; in the experiment with HOP-62 NSCLC, 91.7%; in the experiment on NCI-H460 lung, 101%; in the experiment with HOP-92 NSCLC, 95.6%. Moreover, the growth was 48.3% in the experiment on NCI-H522 lung; 86.8% with A549/ATCC NSCLC; 84% in the experiment on 786-0 renal; 95.9% in the experiment on COLO 205 colon; 97% in the experiment on DU-145 prostate; 13% with K-562 leukemia. Further, the growth in the experiment on MALME-3M melanoma is 92.7%; in the experiment with MDA-MB-231 breast, 85.2%; in the experiment on RXF 393 renal, 92.6%; with SF-268 CNS, 78.6%; with SF-295 CNS, 80.5%; with SF-539 CNS it was 85.9%. The growth in the experiment on UACC-257 melanoma is 103%; with M14 melanoma, 73.5%.
As for `CCC1S/C(=N\N=C(/C)c2cc3ccccc3o2)N(c2ccccc2)C1=O` (stereo not given), the growth in the experiment on NCI-H23 lung was 93.6%; with NCI-H226 lung, 108%; with NCI-H322M lung, 92.2%; with HOP-62 NSCLC it was 101%; in the experiment on NCI-H460 lung, 123%; with HOP-92 NSCLC, 47%. Moreover, the growth in the experiment with NCI-H522 lung is 88.3%; with A549/ATCC NSCLC, 113%; in the experiment on 786-0 renal, 103%; in the experiment with COLO 205 colon, 123%; in the experiment on DU-145 prostate, 161%; in the experiment with K-562 leukemia, 79.8%. For the same compound, the growth in the experiment with MALME-3M melanoma is 105%; in the experiment with MDA-MB-231 breast, 85.4%; with RXF 393 renal it was 98.7%; in the experiment with SF-268 CNS, 202%; with SF-295 CNS it was 128%; in the experiment on SF-539 CNS, 135%. The growth was 118% in the experiment on UACC-257 melanoma and 101% in the experiment on M14 melanoma.
Turning to `COc1ccc(-c2nnc(SCC(=O)Nc3ccc(C(=O)/C=C/c4ccc(Cl)cc4)cc3)o2)cc1OC`, the growth in the experiment on NCI-H23 lung is 79%; with NCI-H226 lung, 85.7%; with NCI-H322M lung, 87.4%; in the experiment on HOP-62 NSCLC it was 71.8%; in the experiment on NCI-H460 lung, 70%; with HOP-92 NSCLC, 29.7%. Also, the growth with NCI-H522 lung is 16.7%; in the experiment with A549/ATCC NSCLC, 90.7%; in the experiment on 786-0 renal, 70.8%; in the experiment on COLO 205 colon it was 116%; with DU-145 prostate, 78.9%; in the experiment on K-562 leukemia it was 52%. Besides, the growth with MALME-3M melanoma was 5.79% (active); with MDA-MB-231 breast it was 76.3%; in the experiment on RXF 393 renal, 95.9%; with SF-268 CNS, 82.2%; in the experiment with SF-295 CNS, 80.4%; in the experiment with SF-539 CNS, 54.5%. For the same compound, the growth is 91.4% in the experiment on UACC-257 melanoma and 81.7% in the experiment with M14 melanoma.
As for `COc1ccc(-c2nn(-c3cccc(Cl)c3)cc2-c2cc(-c3ccc(Br)cc3)[nH]c(=O)c2C#N)cc1`, the growth in the experiment on NCI-H23 lung was 86.8%; with NCI-H226 lung, 84%; with NCI-H322M lung, 83.9%; with HOP-62 NSCLC it was 93.8%; in the experiment with NCI-H460 lung, 48.9%; in the experiment with HOP-92 NSCLC, 82.1%. Besides, the growth in the experiment with NCI-H522 lung was 74.7%; in the experiment on A549/ATCC NSCLC, 68.2%; in the experiment on 786-0 renal, 102%; in the experiment with COLO 205 colon, 104%; in the experiment on DU-145 prostate, 56.5%; in the experiment on K-562 leukemia, 81.8%. In addition, the growth in the experiment with MALME-3M melanoma was 69.1%; in the experiment with MDA-MB-231 breast it was 60.8%; in the experiment on RXF 393 renal, 75.3%; in the experiment on SF-268 CNS it was 89.1%; in the experiment with SF-295 CNS it was 99.1%; in the experiment with SF-539 CNS, 81%. In addition, the growth with UACC-257 melanoma was 93.4%; in the experiment with M14 melanoma, 81.4%.
